Laboratory results reported in PubChem BioAssay AID2429 (National Center for Advancing Translational Sciences (NCATS), 2010).
The list shows a part of the results. Activity calls are given as the source filed them. The call rests on the fitted dose curve.

Molecular target: 15-hydroxyprostaglandin dehydrogenase [NAD(+)] (Homo sapiens) (UniProt P15428)
Experiment: Confirmation qHTS Assay for Inhibitors of HPGD (15-Hydroxyprostaglandin Dehydrogenase)
Settings: recombinant HPGD, NADH fluorescence, PGE2 substrate
Description: Assay Overview: Human 15-Hydroxyprostaglandin dehydrogenase (HPGD) catalyzes the inactivation of prostaglandin E2, and plays a major role in cancer biology by antagonizing the oncogenic potential of cyclooxygenase type 2 (COX2). Assays are available, based on absorbance/fluorescence increase of NADH with the substrate 15-OH prostaglandin E2. Inhibition of HPGD activity was screened by utilizing prostaglandin as an electron donor and NAD+ as an electron acceptor/cofactor. An increase in the fluorescence intensity due to conversion of NAD+ to NADH was used to measure the enzyme activity. This assay is a confirmation screen of primary qHTS protocol (See AID 894). References 1. Myung SJ, Rerko RM, Yan M, Platzer P, Guda K, Dotson A, Lawrence E, Dannenberg AJ, Lovgren AK, Luo G, Pretlow TP, Newman RA, Willis J, Dawson D, Markowitz SD. 15-Hydroxyprostaglandin dehydrogenase is an in vivo suppressor of colon tumorigenesis. Proc Natl Acad Sci U S A. 2006 Aug 8;103(32):12098-102. 2. […]
Buffer: 50 mM Tris-HCl, 0.01% Tween 20, pH 8. […] The plates were immediately transferred to and read 5 times every 30 seconds on ViewLux High-throughput CCD imager (Perkin-Elmer) using 360 nm excitation and 450 nm emission fluorescence protocol. The fluorescence intensity difference between the last and the first time points was used to compute reaction progress.

15-hydroxyprostaglandin dehydrogenase [NAD(+)] (Homo sapiens), sequence (P15428 whole entry, looked up): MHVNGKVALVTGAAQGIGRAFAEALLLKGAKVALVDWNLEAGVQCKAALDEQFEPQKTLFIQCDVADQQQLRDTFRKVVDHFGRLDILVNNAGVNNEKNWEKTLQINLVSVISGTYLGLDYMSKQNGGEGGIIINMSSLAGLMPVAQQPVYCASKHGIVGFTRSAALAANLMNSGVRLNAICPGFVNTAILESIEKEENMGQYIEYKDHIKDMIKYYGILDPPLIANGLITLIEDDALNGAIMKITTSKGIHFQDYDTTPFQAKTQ

CCN(CC)C(=O)c1ccc(NC(=O)c2cc(-n3cnnc3)ccc2Cl)cc1
Potency: 7.08 µM (active)
